# Several values for one entry are separate records, joined by “and”; a condition that tells them apart may be missing. Equal values may be shown once. Results filed as inconclusive are left out. Entries that show only a call come without a potency. Activity calls are given as the source filed them. Calls come from the whole dose curve; as a rule, active = well fitted inhibition curve with a large enough effect in the signal ratio in the repeat runs (not every such curve was filed as active); inconclusive = weak or mixed curves, or effect the other way; inactive = no such curve, though single readings can be large or run the other way; the % refers to the signal ratio.
# Target: Glucocorticoid receptor (Homo sapiens) (UniProt P04150)
# Assay: qHTS assay to identify small molecule antagonists of the glucocorticoid receptor (GR) signaling pathway (AID 720692)
# Details: GR-bla HeLa, beta-lactamase FRET ratio, dexamethasone-stimulated, 18 h; series mostly up to 58.5 µM; activity change, negative = inhibition: at the top concentration
# Excerpt: U.S. Tox21 Program National Center for Advancing Translational Sciences [NCATS] NIH Chemical Genomics Center [NCGC] U.S. Environmental Protection Agency [EPA] National Institutes of Environmental Health Sciences [NIEHS] National Toxicology Program [NTP] U.S. Food and Drug Administration [FDA] Tox21 Assay Overview: The Glucocorticoid receptor (GR) is one of the members of the nuclear receptor family of ligand-dependent transcription factors. GR plays a critical role in carbohydrate, protein and lipid metabolisms and programmed cell death. CellSensor GR-bla HeLa cell line (Invitrogen) contains a beta-lactamase reporter gene under the control of the glucocorticoid response element stably integrated into HeLa cells, a cervical cancer cell line that expresses glucocorticoid receptor. The activation of the reporter gene under culture conditions can be detected by fluorescence intensity. This cell line has been used to screen the Tox21 10K compound library and to identify the compounds that inhibit the GR signaling.
# Tox21 Assay Protocol Summary: The GR-bla HeLa cells were dispensed at 1500 cells/5 ul/well in 1536-well black wall/clear bottom plates using a Multidrop Combi (ThermoFisher Scientific, Waltham, MA) dispenser. After the assay plates were incubated at a 37 C/5% CO2 incubator for 4 hours, 23 nL of compounds dissolved in DMSO, positive controls or DMSO only was transferred to the assay plate by a pintool station (Kalypsys, San Diego, CA), followed by addition of 1 uL of dexamethasone (5 nM, final concentration in the well). The plates were incubated at 37 C for 18 hours. After 1 uL of LiveBLAzerTM B/G FRET substrate was added using a Flying Reagent Dispenser (Aurora Discovery, San Diego, CA), the plates were incubated at room temperature for 2 hours, and fluorescence intensity was measured by an Envision plate reader (PerkinElmer, Shelton, CT).
# Potency is the fitted concentration of half-maximal effect.
# Sequence of Glucocorticoid receptor (Homo sapiens) (P04150 whole entry, looked up): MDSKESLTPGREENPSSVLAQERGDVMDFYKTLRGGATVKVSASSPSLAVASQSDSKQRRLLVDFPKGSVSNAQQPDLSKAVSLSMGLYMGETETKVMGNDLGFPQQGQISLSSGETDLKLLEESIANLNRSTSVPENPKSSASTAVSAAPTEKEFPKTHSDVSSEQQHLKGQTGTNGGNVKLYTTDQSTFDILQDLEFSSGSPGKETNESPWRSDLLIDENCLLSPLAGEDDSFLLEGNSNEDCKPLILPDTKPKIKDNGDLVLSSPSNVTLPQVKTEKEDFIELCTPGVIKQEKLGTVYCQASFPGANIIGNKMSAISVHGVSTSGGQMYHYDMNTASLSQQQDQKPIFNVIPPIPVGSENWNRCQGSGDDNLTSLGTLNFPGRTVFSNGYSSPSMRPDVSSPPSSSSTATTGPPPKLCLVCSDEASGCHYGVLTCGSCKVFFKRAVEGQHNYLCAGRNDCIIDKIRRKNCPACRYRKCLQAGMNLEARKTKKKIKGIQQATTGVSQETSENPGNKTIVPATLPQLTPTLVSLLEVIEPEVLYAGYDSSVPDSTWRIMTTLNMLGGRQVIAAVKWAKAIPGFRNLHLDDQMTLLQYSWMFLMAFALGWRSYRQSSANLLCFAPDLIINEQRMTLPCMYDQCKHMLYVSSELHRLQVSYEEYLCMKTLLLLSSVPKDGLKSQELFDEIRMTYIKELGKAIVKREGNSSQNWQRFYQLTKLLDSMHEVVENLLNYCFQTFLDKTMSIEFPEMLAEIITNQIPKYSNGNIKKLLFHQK
SMILES,Potency,"activity change, negative = inhibition"
Brc1cc(Oc2cc(Br)c(Br)c(Br)c2Br)c(Br)c(Br)c1Br,inactive,–
C[C@]12CCC(=O)C=C1CC[C@@H]1[C@@H]2C(=O)C[C@@]2(C)[C@H]1CC[C@]2(O)C(=O)CO,9.52 µM (active) and 6.92 µM (active),–
Cc1ccc(C(=O)c2cc(O)c(O)c([N+](=O)[O-])c2)cc1,34.7 µM (active),–
c1cc(-c2ccncc2)ccn1,inactive,–
CN(C)CCN(Cc1cccs1)c1ccccn1,inactive,–
O=C(c1ccccc1)c1ccccc1O,inactive,–
COc1ccccc1/C=C/C=O,inactive,–
O=S(=O)(O)c1ccc(O)cc1,inactive,–
Cc1c(OCC(F)(F)F)ccnc1CS(=O)c1nc2ccccc2[nH]1 (stereo not given),–,-22.7% (inactive)
CCC(C)OC(=O)c1ccc(O)cc1 (stereo not given),inactive,–
CCC(C)(O)CCCC(C)C (stereo not given),inactive,–
Clc1nc(Cl)c(Cl)c(Cl)c1Cl,15.6 µM (active) and 24.5 µM (active),–
S=C(NC1CCCCC1)NC1CCCCC1,–,9.88% (inactive)
CCCCC(CC)COP(=O)(OCC(CC)CCCC)OCC(CC)CCCC (stereo not given),inactive,–
c1ccc2c(c1)c1cccc3ccc4cccc2c4c31,–,8.95% (inactive)
C/C=C/C(=O)O,–,3.23% (inactive)
Cc1cccc(N(C)C(=S)Oc2ccc3ccccc3c2)c1,–,-1.12% [at 27 µM] (inactive)
CC(C)=CCC/C(C)=C\CO,inactive,–
COc1ccc(OC)c(C(O)CNC(=O)CN)c1 (stereo not given),–,-2.37% [at 27 µM] (inactive)
CCC(C)c1ccccc1O (stereo not given),inactive,–

SMILES,Potency,"activity change, negative = inhibition"
COC(=O)Nc1nc2ccc(S(=O)c3ccccc3)cc2[nH]1 (stereo not given),–,-8.39% (inactive)
CCCCC(CC)COCC1CO1 (stereo not given),inactive,–
C[C@]12CC[C@H]3[C@@H](CCC4=CC(=O)CC[C@@]43C)[C@@H]1CC[C@@H]2C(=O)CO,811 nM (active) and 977 nM (active),–
CCOCCOCCO,inactive,–
CCCC(=O)O,inactive,–
O=C(O)c1ccccc1Nc1cccc(C(F)(F)F)c1,49 µM (active),–
CC(C)OB(OC(C)C)OC(C)C,inactive,–
Nc1ccc(S(=O)(=O)Nc2cnc3ccccc3n2)cc1,inactive,–
CN1C(C(=O)Nc2ccccn2)=C(O)c2ccccc2S1(=O)=O,–,-3.2% [at 27 µM] (inactive)
CCCCC(CC)COC(=O)c1ccc(N(C)C)cc1 (stereo not given),inactive,–
C=C(C)C(=O)OCCOC(=O)C(=C)C,inactive,–
C#C[C@]1(O)CC[C@H]2[C@@H]3CCC4=Cc5oncc5C[C@]4(C)[C@H]3CC[C@@]21C,5.35 µM (active),–
CC1=CC2C3CC(C=C3C)C2C1 (stereo not given),–,-7.62% (inactive)
O=C=Nc1ccc(Cc2ccc(N=C=O)cc2)cc1,–,0.821% (inactive)
CC(C)OC(=O)C(C)(C)Oc1ccc(C(=O)c2ccc(Cl)cc2)cc1,inactive,–
O=C(c1ccccc1)c1ccc(O)cc1O,–,3.16% [at 78.9 µM] (inactive)
CNCCCC12CCC(c3ccccc31)c1ccccc12,–,-6.71% (inactive)
Nc1ncnc2nc[nH]c12,–,7.23% (inactive)
COC(=O)CCC(=O)OC,inactive,–
c1ccc2cc(Nc3ccc(Nc4ccc5ccccc5c4)cc3)ccc2c1,inactive,–
